Measured values reported in PubChem BioAssay AID1159580 (chemical genetic matrix, 2015).
Screen size: about 5,500 compounds; about 2,000 (36%) were called active. Not shown: some 18% with an inconclusive outcome. Rule as the data show it: active = normalized growth mostly below about 0.91 (no sharp cut-off); inconclusive = no clear call, values can overlap the other calls; inactive = mostly above about 0.92. The list shows a part of the results.

Assay: chemical genetic growth profiling, strain panel (AID 1159580);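 also: tested at 20 µM; growth read once vehicle control cultures reached saturation at 30 °C; 1 = growth at the plate median or of vehicle wells; lower values mean less growth of the strain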
Settings: S. cerevisiae deletion strains, growth OD
[1] = locus YNL322C, strain KRE1, hits give low values
[2] = locus YPL241C, strain CIN2, hits give low values

Measured: normalized growth

CC[C@H](C)C(=O)O[C@H]1CCC=C2C=C[C@H](C)[C@H](CC[C@@H]3C[C@@H](O)CC(=O)O3)[C@H]21
inactive: locus YAL040C, strain CLN3, hits give low values 1.01 | locus YCL061C, strain MRC1 (second series), hits give low values 0.995 | locus YDR363W, strain ESC2, hits give low values 1.02 | locus YER002W, strain NOP16, hits give low values 0.976 | locus YJR075W, strain HOC1, hits give low values 0.988 | locus YNL128W, strain TEP1, hits give low values 0.947 | locus YNL175C, strain NOP13, hits give low values 0.985 | locus YNL197C, strain WHI3, hits give low values 0.987 | locus YNL224C, strain SQS1, hits give low values 0.98 | [1] 0.995 | locus YOR083W, strain WHI5 (second series), hits give low values 0.999 | [2] 0.994

CC[C@H](C)C(=O)O[C@H]1CCC=C2C=C[C@H](C)C(CCC3C[C@@H](O)CC(=O)O3)[C@H]21 (stereo not given in full)
inactive: locus YAL026C, strain drs2, hits give low values 1.02 | locus YAL030W, strain snc1, hits give low values 0.997 | locus YBL061C, strain skt5, hits give low values 1.01 | locus YBR009C, strain hhf1, hits give low values 1 | locus YBR021W, strain FUR4, hits give low values 0.958 | locus YBR023C, strain chs3, hits give low values 1.01 | locus YBR171W, strain sec66, hits give low values 1.02 | locus YBR229C, strain ROT2, hits give low values 0.983 | locus YBR231C, strain swc5, hits give low values 0.95 | locus YBR279W, strain paf1, hits give low values 1 | locus YCL011C, strain gbp2, hits give low values 1.01 | locus YCL016C, strain dcc1, hits give low values 0.997 | locus YCL029C, strain bik1, hits give low values 0.969 | locus YCL061C, strain MRC1, hits give low values 1 | locus YCL069W, strain vba3, hits give low values 1 | locus YCR088W, strain abp1, hits give low values 1.01 | locus YDL005C, strain med2, hits give low values 0.988 | locus YDL035C, strain GPR1, hits give low values 0.981 | locus YDL040C, strain nat1, hits give low values 1 | locus YDL074C, strain BRE1, hits give low values 0.957 | locus YDL101C, strain DUN1, hits give low values 0.989 | locus YDL134C, strain PPH21, hits give low values 1.01 | locus YDL185W, strain tfp1, hits give low values 0.978 | locus YDL192W, strain arf1, hits give low values 0.972 | locus YDR001C, strain nth1, hits give low values 1 | locus YDR069C, strain doa4, hits give low values 1.01 | locus YDR101C, strain arx1, hits give low values 0.974 | locus YDR150W, strain NUM1, hits give low values 0.997 | locus YDR159W, strain sac3, hits give low values 1.04 | locus YDR162C, strain NBP2, hits give low values 0.987 | locus YDR195W, strain ref2 1 | locus YDR297W, strain sur2, hits give low values 1 | locus YDR318W, strain mcm21, hits give low values 0.992 | locus YDR334W, strain swr1, hits give low values 0.997 | locus YDR335W, strain msn5, hits give low values 0.999 | locus YDR388W, hits give low values 0.981 | locus YDR392W, strain spt3, hits give low values 0.989 | locus YDR502C, strain sam2, hits give low values 1.02 | locus YEL003W, strain gim4, hits give low values 1.02 | locus YEL037C, strain rad23, hits give low values 1 | locus YEL061C, strain CIN8 (second series), hits give low values 0.999 | locus YEL061C, strain CIN8, hits give low values 0.99 | locus YER015W, strain faa2, hits give low values 1.01 | locus YER016W, strain bim1, hits give low values 0.999 | locus YER110C, hits give low values 0.968 | locus YER111C, strain swi4, hits give low values 0.995 | locus YER155C, strain BEM2 (second series), hits give low values 1.02 | locus YER155C, strain BEM2, hits give low values 0.967 | locus YER167W, strain BCK2, hits give low values 0.99 | locus YFR010W, strain ubp6, hits give low values 1.03 | locus YGL078C, strain dbp3, hits give low values 0.971 | locus YGL086W, strain mad1, hits give low values 0.956 | locus YGL167C, strain pmr1, hits give low values 0.996 | locus YGL173C, strain kem1, hits give low values 1.01 | locus YGL227W, strain vid30, hits give low values 1 | locus YGL240W, strain doc1, hits give low values 1.02 | locus YGL248W, strain PDE1, hits give low values 0.998 | locus YGL253W, strain hxk2, hits give low values 1.01 | locus YGR135W, strain pre9, hits give low values 1 | locus YGR252W, strain gcn5, hits give low values 1.03 | locus YHR013C, strain ard1, hits give low values 0.947 | locus YHR027C, strain rpn1, hits give low values 1.02 | locus YHR030C, strain SLT2, hits give low values 0.982 | locus YHR079C, strain IRE1 (second series), hits give low values 0.98 | locus YHR094C, strain hxt1, hits give low values 0.981 | locus YHR129C, strain ARP1, hits give low values 0.987 | locus YHR142W, strain chs7, hits give low values 1.01 | locus YHR200W, strain rpn10, hits give low values 0.978 | locus YIL066C, strain RNR3, hits give low values 0.989 | locus YIL073C, strain SPO22, hits give low values 0.975 | locus YIL125W, strain kgd1, hits give low values 0.99 | locus YIR030C, strain dcg1, hits give low values 0.981 | locus YJL092W, strain hpr5, hits give low values 1.01 | locus YJL095W, strain BCK1 (second series), hits give low values 1.01 | locus YJL095W, strain BCK1, hits give low values 1.03 | locus YJL115W, strain asf1, hits give low values 1 | locus YJL129C, strain trk1, hits give low values 1.04 | locus YJL134W, strain LCB3, hits give low values 0.977 | locus YJL154C, strain vps35, hits give low values 1 | locus YJL164C, strain tpk1, hits give low values 1.01 | locus YJL166W, strain qcr8, hits give low values 1.02 | locus YJL168C, strain set2, hits give low values 0.975 | locus YJL187C, strain SWE1 (second series), hits give low values 0.994 | locus YJL187C, strain SWE1, hits give low values 1 | locus YJR043C, strain POL32, hits give low values 0.978 | locus YKL068W, hits give low values 0.987 | locus YKL085W, strain MDH1 (second series), hits give low values 0.966 | locus YKL085W, strain MDH1, hits give low values 0.966 | locus YKL160W, strain elf1, hits give low values 1.01 | locus YKL190W, strain CNB1, hits give low values 0.993 | locus YKR001C, strain vps1, hits give low values 0.973 | locus YKR026C, strain gcn3, hits give low values 0.981 | locus YKR091W, strain srl3, hits give low values 1 | locus YLL001W, strain dnm1, hits give low values 1.01 | locus YLL026W, hits give low values 1.01 | locus YLL041C, strain sdh2, hits give low values 1 | locus YLR027C, strain aat2, hits give low values 1.01 | locus YLR039C, strain RIC1, hits give low values 1.15 | locus YLR058C, strain SHM2, hits give low values 0.989 | locus YLR102C, strain apc9, hits give low values 0.973 | locus YLR221C, strain rsa3, hits give low values 1.02 | locus YLR258W, strain gsy2, hits give low values 1.01 | locus YLR262C, strain YPT6, hits give low values 1.07 | locus YLR268W, strain sec22, hits give low values 0.954 | locus YLR320W, strain mms22, hits give low values 1.02 | locus YLR330W, strain CHS5, hits give low values 0.991 | locus YLR342W, strain FKS1 (second series), hits give low values 1.03 | locus YLR342W, strain FKS1, hits give low values 1.01 | locus YLR357W, strain rsc2, hits give low values 1.01 | locus YLR370C, strain arc18, hits give low values 1 | locus YLR371W, strain rom2, hits give low values 0.955 | locus YLR384C, strain iki3, hits give low values 1.01 | locus YLR418C, strain cdc73, hits give low values 1 | locus YML016C, strain PPZ1, hits give low values 0.999 | locus YML032C, strain rad52, hits give low values 1.03 | locus YML120C, strain ndi1, hits give low values 1.02 | locus YML124C, strain tub3, hits give low values 0.983 | locus YMR058W, strain fet3, hits give low values 1.01 | locus YMR078C, strain ctf18, hits give low values 0.997 | locus YMR125W, strain sto1, hits give low values 1.02 | locus YMR129W, hits give low values 1 | locus YMR205C, strain PFK2, hits give low values 1.01 | locus YMR223W, strain ubp8, hits give low values 0.995 | locus YMR231W, strain pep5, hits give low values 0.996 | locus YMR307W, strain GAS1, hits give low values 1.07 | locus YNL067W, strain RPL9B, hits give low values 1 | locus YNL071W, strain lat1, hits give low values 1 | locus YNL209W, strain ssb2, hits give low values 1.02 | locus YNL233W, strain BNI4, hits give low values 1.01 | locus YNL248C, strain rpa49, hits give low values 1.02 | locus YNL250W, strain rad50, hits give low values 0.977 | locus YNL271C, strain bni1, hits give low values 0.977 | locus YNL298W, strain CLA4, hits give low values 0.968 | locus YNL307C, strain MCK1, hits give low values 0.978 | locus YNL322C, strain KRE1 (second series), hits give low values 1.01 | [1] 0.989 | locus YNR049C, strain mso1, hits give low values 1.01 | locus YNR052C, strain pop2, hits give low values 0.966 | locus YOL012C, strain htz1 0.865 | locus YOL147C, strain pex11, hits give low values 0.994 | locus YOR001W, strain rrp6, hits give low values 1.01 | locus YOR061W, strain CKA2, hits give low values 0.985 | locus YOR069W, strain VPS5, hits give low values 0.981 | locus YOR070C, strain gyp1, hits give low values 1.02 | locus YOR080W, strain dia2, hits give low values 1 | locus YOR083W, strain WHI5, hits give low values 1.01 | locus YOR106W, strain vam3, hits give low values 1.04 | locus YOR136W, strain idh2, hits give low values 0.977 | locus YOR144C, strain elg1, hits give low values 0.977 | locus YOR184W, strain ser1, hits give low values 0.957 | locus YOR265W, strain rbl2, hits give low values 1 | locus YOR270C, strain vph1, hits give low values 0.999 | locus YOR290C, strain snf2, hits give low values 0.991 | locus YOR316C, strain cot1, hits give low values 0.983 | locus YPL051W, strain arl3, hits give low values 1.02 | locus YPL078C, strain atp4, hits give low values 1.01 | locus YPL106C, strain sse1, hits give low values 1.06 | locus YPL240C, strain hsp82, hits give low values 1.01 | [2] 0.981 | locus YPR119W, strain clb2, hits give low values 0.979 | locus YPR141C, strain kar3, hits give low values 0.963 | locus YPR163C, strain tif3, hits give low values 0.992 | locus YPR167C, strain met16, hits give low values 1 | strain wtn01, hits give low values 0.935
active: locus YAL021C, strain ccr4, hits give low values 0.894 | locus YDR137W, strain rgp1, hits give low values 1.39 [resistant] | locus YKL009W, strain mrt4, hits give low values 0.864 | locus YLR262C, strain YPT6 (second series), hits give low values 1.22 [resistant]
